Assay results as given in PubChem BioAssay (NCI).
About 83,000 compounds went through this panel and 20% of them were active in at least one assay; those are over-represented in the sample as a whole.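 96-well plates, one dose, 48 hours. Percent growth reported; active if below 10.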 Active and inactive are the calls of the source.

Key:
Assay in all cases: NCI-60 one-dose screen, 48 h (100 = growth as untreated, 0 = no growth, -100 = all killed)
EKVX NSCLC = settings: 10 µM unless noted
SN12C renal = settings: 10 µM unless noted
UO-31 renal = settings: 10 µM unless noted
TK-10 renal = settings: 10 µM unless noted
ACHN renal = settings: 10 µM unless noted
CAKI-1 renal = settings: 10 µM
A498 renal = settings: 10 µM unless noted
CCRF-CEM leukemia = settings: 10 µM unless noted
MOLT-4 leukemia = settings: 10 µM unless noted
SR leukemia = settings: 10 µM unless noted
RPMI-8226 leukemia = settings: 10 µM unless noted
OVCAR-8 ovarian = settings: 10 µM unless noted
OVCAR-5 ovarian = settings: 10 µM unless noted
OVCAR-4 ovarian = settings: 10 µM unless noted
SK-OV-3 ovarian = settings: 10 µM unless noted
IGROV1 ovarian = settings: 10 µM unless noted
HS 578T breast = settings: 10 µM unless noted
NCI/ADR-RES ovarian = settings: 10 µM unless noted
SK-MEL-2 melanoma = settings: 10 µM unless noted
OVCAR-3 ovarian = settings: 10 µM unless noted

Measured: growth

C=CCn1c(SCC(=O)Nc2cccc(C(=O)/C=C/c3ccc(Cl)cc3)c2)nc2ccccc2c1=O
inactive: EKVX NSCLC 99.5% | SN12C renal 86.2% | UO-31 renal 67.6% | TK-10 renal 96.4% | ACHN renal 90.6% | CAKI-1 renal 76.8% | A498 renal 78% | CCRF-CEM leukemia 96.6% | MOLT-4 leukemia 94% | SR leukemia 21% | OVCAR-8 ovarian 95% | OVCAR-5 ovarian 97.9% | OVCAR-4 ovarian 87.6% | SK-OV-3 ovarian 110% | IGROV1 ovarian 96.4% | HS 578T breast 87.3% | NCI/ADR-RES ovarian 91%
active: RPMI-8226 leukemia 9.15%

COc1ccc(-c2oc3cc(O)cc(O)c3c(=O)c2OC)cc1O
active: A498 renal -6.41% | CCRF-CEM leukemia 2.67% | OVCAR-3 ovarian -7.51%
inactive: SK-MEL-2 melanoma 13.2% | EKVX NSCLC 38.7% | UO-31 renal 26.2% | TK-10 renal 52.3% | ACHN renal 34.1% | CAKI-1 renal 14.9% | MOLT-4 leukemia 21.4% | SR leukemia 11% | RPMI-8226 leukemia 17.4% | OVCAR-8 ovarian 26.8% | OVCAR-5 ovarian 59.8% | OVCAR-4 ovarian 46.2% | SK-OV-3 ovarian 19.2% | HS 578T breast 11.2% | NCI/ADR-RES ovarian 15.4%

Cc1csc(Nc2cccc(Nc3nc(C)cs3)c2)n1
inactive: EKVX NSCLC 61.4% | SN12C renal 88.2% | UO-31 renal 67.1% | TK-10 renal 101% | ACHN renal 75.4% | CAKI-1 renal 78.1% | A498 renal 47.3% | CCRF-CEM leukemia 89% | MOLT-4 leukemia 70.8% | SR leukemia 63.9% | RPMI-8226 leukemia 62.3% | OVCAR-8 ovarian 82.7% | OVCAR-5 ovarian 92% | OVCAR-4 ovarian 66.8% | SK-OV-3 ovarian 98.7% | IGROV1 ovarian 76.6% | HS 578T breast 85.3% | NCI/ADR-RES ovarian 66.9%

CS(=O)(=O)c1nccc(-c2c(-c3ccc(F)c(OCc4ccccc4)c3)nc3sccn23)n1
inactive: EKVX NSCLC 87.6% | SN12C renal 97.5% | UO-31 renal 86% | TK-10 renal 101% | ACHN renal 93.4% | CAKI-1 renal 93.6% | A498 renal 80.3% | CCRF-CEM leukemia 54.7% | MOLT-4 leukemia 74% | SR leukemia 16.6% | RPMI-8226 leukemia 43.3% | OVCAR-8 ovarian 99.6% | OVCAR-5 ovarian 100% | OVCAR-4 ovarian 104% | SK-OV-3 ovarian 117% | IGROV1 ovarian 101% | HS 578T breast 91.3% | NCI/ADR-RES ovarian 99.9%

CCCCCCNC(=O)Oc1ccc(/C(=C(/C)c2ccccc2)c2ccc(OCCN(C)C)cc2)cc1
inactive: EKVX NSCLC 72.2% | SN12C renal 63.6% | UO-31 renal 53.9% | TK-10 renal 83% | ACHN renal 71.3% | CAKI-1 renal 50.9% | A498 renal 76.5% | CCRF-CEM leukemia 67.9% | MOLT-4 leukemia 34.7% | RPMI-8226 leukemia 50.5% | OVCAR-8 ovarian 73.6% | OVCAR-5 ovarian 73% | OVCAR-4 ovarian 73.6% | SK-OV-3 ovarian 93.2% | IGROV1 ovarian 66.3% | HS 578T breast 64.5% | NCI/ADR-RES ovarian 71.2%
active: SR leukemia -27.8%

C=C1C(=O)O[C@@H]2/C=C(/C)C3=CC(=O)[C@@](C)(C[C@H](OC(=O)/C(C)=C\C)[C@@H]12)O3
active: SK-MEL-2 melanoma -28.5% | UO-31 renal -85.4% | TK-10 renal -18% | ACHN renal -39.1% | CCRF-CEM leukemia -14.9% | MOLT-4 leukemia 0.44% | SR leukemia 2.49% | RPMI-8226 leukemia -11.3% | OVCAR-8 ovarian 8.15% | OVCAR-5 ovarian 4.42% | OVCAR-3 ovarian 2.79%
inactive: EKVX NSCLC 21.6% | A498 renal 59.5% | OVCAR-4 ovarian 21% | SK-OV-3 ovarian 92.6% | IGROV1 ovarian 19% | HS 578T breast 46.5% | NCI/ADR-RES ovarian 17.4%

CN1CCN(c2ccc(C(=O)Nc3cccc(-c4cn(-c5ccc(S(N)(=O)=O)cc5)nn4)c3)cc2C(F)(F)F)CC1
active: SR leukemia -1.19%
inactive: EKVX NSCLC 89.9% | SN12C renal 92.4% | UO-31 renal 86.9% | TK-10 renal 117% | ACHN renal 87.6% | CAKI-1 renal 73.8% | A498 renal 97.6% | CCRF-CEM leukemia 70.8% | MOLT-4 leukemia 13.2% | RPMI-8226 leukemia 10.7% | OVCAR-8 ovarian 86.7% | OVCAR-5 ovarian 84.3% | OVCAR-4 ovarian 84.8% | SK-OV-3 ovarian 102% | IGROV1 ovarian 86.9% | HS 578T breast 71% | NCI/ADR-RES ovarian 101%

O=C(Nc1cc(Cl)cc(Cl)c1)Nc1ccc2oc(=O)ccc2c1
active: SN12C renal 4.07% | UO-31 renal 3.75% | ACHN renal 4.26% | CAKI-1 renal 7.57% | A498 renal -8.24% | SR leukemia 3.42% | RPMI-8226 leukemia 1.84%
inactive: EKVX NSCLC 17% | TK-10 renal 18.6% | CCRF-CEM leukemia 24.9% | MOLT-4 leukemia 12.4% | OVCAR-8 ovarian 12.5% | OVCAR-5 ovarian 36.4% | OVCAR-4 ovarian 19.5% | SK-OV-3 ovarian 25.7% | IGROV1 ovarian 26.4% | HS 578T breast 39.4% | NCI/ADR-RES ovarian 10.9%

C=CCn1c(SCC(=O)Nc2ccc(OC)cc2)nnc1-c1ccc(Cl)cc1
inactive: EKVX NSCLC 92.5% | SN12C renal 92.7% | UO-31 renal 73.5% | TK-10 renal 97.9% | ACHN renal 92.8% | CAKI-1 renal 84.6% | A498 renal 98.2% | CCRF-CEM leukemia 117% | MOLT-4 leukemia 84.2% | SR leukemia 74.3% | RPMI-8226 leukemia 105% | OVCAR-8 ovarian 98% | OVCAR-5 ovarian 93.9% | OVCAR-4 ovarian 99.7% | SK-OV-3 ovarian 101% | IGROV1 ovarian 89.8% | HS 578T breast 92.2% | NCI/ADR-RES ovarian 83.6%

COc1ccc2c(ccn2C(=O)N2c3ccccc3Sc3ccccc32)c1
active: SK-MEL-2 melanoma 4.71% | A498 renal -8.02%
inactive: SN12C renal 47.3% | UO-31 renal 55% | TK-10 renal 65.1% | ACHN renal 49.2% | CAKI-1 renal 30.9% | CCRF-CEM leukemia 18.7% | MOLT-4 leukemia 37.2% | SR leukemia 22% | RPMI-8226 leukemia 16.8% | OVCAR-8 ovarian 31.9% | OVCAR-5 ovarian 60.6% | OVCAR-4 ovarian 66.5% | SK-OV-3 ovarian 42.5% | IGROV1 ovarian 39.2% | HS 578T breast 19.8% | NCI/ADR-RES ovarian 11.6%

COc1cc(C(=O)c2cc(C(C)=O)c3c4ccccc4ccn23)cc(OC)c1OC
inactive: SK-MEL-2 melanoma 51.5% | SN12C renal 74.4% | UO-31 renal 43.3% | TK-10 renal 70.3% | ACHN renal 71.8% | CAKI-1 renal 30.2% | A498 renal 34% | CCRF-CEM leukemia 48.9% | MOLT-4 leukemia 34.6% | SR leukemia 16.8% | RPMI-8226 leukemia 52.3% | OVCAR-8 ovarian 62.9% | OVCAR-5 ovarian 69.9% | OVCAR-4 ovarian 69.1% | SK-OV-3 ovarian 56.2% | IGROV1 ovarian 52.6% | HS 578T breast 40.5% | NCI/ADR-RES ovarian 27.9%

CCN1C(=O)N(CC)C2SC(N/N=C/c3ccccc3)=NC21 (stereo not given)
inactive: SN12C renal 34.4% | UO-31 renal 54.6% | TK-10 renal 81.3% | ACHN renal 36% | CAKI-1 renal 40.1% | CCRF-CEM leukemia 16.7% | MOLT-4 leukemia 21.4% | SR leukemia 18.6% | RPMI-8226 leukemia 21.2% | OVCAR-5 ovarian 51.6% | SK-OV-3 ovarian 38.3% | HS 578T breast 15.8%
active: SK-MEL-2 melanoma 9.45% | A498 renal -19.2% | NCI/ADR-RES ovarian 3.93%

CC1OC(O[C@@H]2[C@H](O)C(CO)OC(O[C@H]3COC(O[C@H]4CC[C@]5(C)[C@H]6CC[C@]78OC[C@@]9(CC[C@](C)(C=O)C[C@H]97)C(=O)C[C@@]8(C)[C@]6(C)CC[C@H]5C4(C)C)[C@@H](O)[C@@H]3O)[C@H]2OC2OC[C@@H](O)[C@@H](O)[C@@H]2O)[C@@H](O)[C@@H](O)[C@H]1O (stereo not given in full)
active: SR leukemia 8.86%
inactive: SK-MEL-2 melanoma 99.4% | EKVX NSCLC 89.2% | UO-31 renal 75.2% | TK-10 renal 102% | ACHN renal 97.1% | A498 renal 132% | CCRF-CEM leukemia 80.5% | MOLT-4 leukemia 63.6% | RPMI-8226 leukemia 101% | OVCAR-8 ovarian 91.9% | OVCAR-5 ovarian 110% | OVCAR-4 ovarian 91.6% | SK-OV-3 ovarian 86.8% | IGROV1 ovarian 94.8% | HS 578T breast 103% | NCI/ADR-RES ovarian 95.2%
